# H9c2 TAG inh – inhibitors of triacylglycerol accumulation, primary screen, cell-based, uHTS, fluorescence, H9c2; hit rate 0.66% among 230,000; H9c2 cells, Nile Red lipid (TAG) fluorescence; cells loaded with 200 µM oleic acid; inhibition, % at 12.5 µM;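 active means pattern-corrected inhibition of lipid staining of at least 50% with the nuclear-stain viability signal not falling by more than 50%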;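 further: 0% = DMSO wells and 100% = triacsin C control wells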
# 697 NFkB inh – inhibitors of PMA/ionomycin-induced NF-kB reporter, 697 cells, primary screen, B-cell NF-kB inhibitor project, cell-based, luminescence, uHTS | 697 B-cell NF-kB luciferase reporter, 16 h | inhibition, % at 4 µM | hit rate 0.33% among 330,000; in the data active means inhibition above about 35%
# H9c2 protect – cardioprotection against H2O2-induced cell death, primary screen, uHTS, H9c2 cells, ATPLite luminescence. H9c2 cardiomyocytes, H2O2 injury protection, 2 h. protection from H2O2 cell death, % at 20 µM. hit rate 0.63% among 360,000. AID 588492, 2011;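 active means compounds giving at least 50% protection of heart cells from peroxide-induced death in the single-dose screen, raw or plate-pattern-corrected value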;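 further: 0% = DMSO wells with peroxide and 100% = DMSO wells without peroxide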
# COUP-TFII inh – NR2F2 transcriptional activity inhibitors, primary screen, cell-based, luciferase reporter, HEK293T, luminescence; HEK293T NGFI-A luciferase reporter; hit rate 0.7% among 370,000; AID 686940, 2013; inhibition, % at 8.6 µM; COUP transcription factor 2 (Homo sapiens), P24468;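 active means inhibition above a per-plate cutoff, mean inhibition of test wells between control levels plus 3 SD, cut at about 38% in these data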;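 further: cells cotransfected with COUP-TFII expression vector driving the NGFI-A reporter; 0% = median of COUP-TF2 test wells and 100% = reporter-only cells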
# Target sequence (P24468 whole entry, looked up): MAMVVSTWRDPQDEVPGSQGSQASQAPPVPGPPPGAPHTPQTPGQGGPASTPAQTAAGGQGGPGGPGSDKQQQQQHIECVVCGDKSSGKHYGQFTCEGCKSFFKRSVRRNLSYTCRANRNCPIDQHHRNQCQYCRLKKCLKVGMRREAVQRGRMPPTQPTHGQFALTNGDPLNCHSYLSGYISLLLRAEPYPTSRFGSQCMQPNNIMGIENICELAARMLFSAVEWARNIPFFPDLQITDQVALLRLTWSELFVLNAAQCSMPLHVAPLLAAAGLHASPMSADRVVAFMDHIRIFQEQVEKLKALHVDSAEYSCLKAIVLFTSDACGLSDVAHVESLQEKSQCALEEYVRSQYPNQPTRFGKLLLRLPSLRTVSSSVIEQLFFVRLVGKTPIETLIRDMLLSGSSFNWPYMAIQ
# Gli-Sufu antag – Gli-Sufu pathway antagonists, primary screen, luciferase luminescence, Sufu-KO-LIGHT cells, uHTS; Sufu-KO-LIGHT fibroblasts, Gli luciferase reporter luminescence; inhibition, % at 5 µM; hit rate 0.74% among 340,000;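 active means inhibition above about 55%, limit read from the data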;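 further: 0% = DMSO-treated cells and 100% = wells with medium but no cells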
# Jurkat NFkB inh – inhibitors of induced NF-kB luciferase reporter, primary screen, TCR NF-kB activation inhibitor project, cell-based, luminescence, uHTS; hit rate 0.53% among 330,000; Jurkat, PMA/ionomycin-induced NF-kB luciferase reporter; inhibition, % at 4 µM; AID 435003, 2010; in the data active means inhibition above about 50%
# Jurkat NFkB conf – PMA/ionomycin-induced NF-kB reporter inhibitors, Jurkat retest, confirmation, T-cell NF-kB inhibitor project, cell-based, luminescence, single concentration. hit rate 27% among 2,700. Jurkat NF-kB luciferase, 16 h. inhibition, % at 4 µM. shares compounds with Jurkat NFkB inh;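 active means inhibition reaching about 45% at 4 µM in either replicate, limit read from the data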;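 further: plate controls were PMA/ionomycin stimulated DMSO wells for no effect and unstimulated DMSO wells for full effect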
# Numbers without * were called inactive; . = no result shown. A selection: hits, their analogues and other compounds. The true share with any hit is near 2.6%.
SMILES,H9c2 TAG inh,697 NFkB inh,H9c2 protect,COUP-TFII inh,Gli-Sufu antag,Jurkat NFkB inh,Jurkat NFkB conf
CC(=O)N1CCN(C(=O)CCn2nnc3ccccc32)CC1,.,.,.,-14,.,.,.
CCn1c(=O)n(CC(=O)N2CCCC2)c(=O)c2ccccc21,.,.,.,-16,.,.,.
CN1/C(=C/C(=O)c2nc(S(C)(=O)=O)ncc2Cl)C(C)(C)c2ccccc21,.,9,-24,.,20,57*,26
C=C(C)Cn1c(SCC)nc2ccccc2c1=O,.,-12,-7,7,6,-6,.
COC(=O)CC#C[C@H](C)[C@@H](NS(C)(=O)=O)C(C)(C)COCc1ccccc1,.,.,.,2,.,.,.
COc1ccc(/C=N\NC(=O)c2cccc(F)c2)cc1COc1ccccc1,47,12,7,-78,49,52*,53*
COC(=O)[C@]12C[C@H](CC(=O)NCc3ccc(C)o3)C(=O)N(CCc3ccc(OC)c(OC)c3)C1=C[C@H](C(C)C)O[C@@H]2C1CC1,.,.,.,-5,.,.,.
CCOc1ccc(S(=O)(=O)NCc2ccccn2)cc1NC(=O)c1ccccc1F,.,11,0,-11,21,54*,45
Oc1[nH]c2ccccc2c1N=Nc1nc2ccccc2s1,.,-227,2,-23,-78,-174,-92
Cc1n[nH]c(C)c1S(=O)(=O)NCCc1cccc(F)c1,.,.,.,7,.,.,.
COc1ccc(N2C(=O)c3n[nH]c(C(C)C)c3C2c2ccc(C)cc2)cc1 (stereo not drawn),.,.,.,10,.,.,.
O=C(C[n+]1ccc(/C=C/c2ccccc2)cc1)c1ccc2c(c1)OCCO2,-24,8,-4,-3,9,54*,18
CCOc1cc(OCC)cc(C(=O)N2CCC[C@@H]2C(=O)N2CCC[C@@H]2C(=O)NCc2cccc(OC)c2)c1,.,.,.,8,.,.,.
O=C(c1cc(-c2cccc(O)c2)on1)N1CCCCC1,2,-184,-19,-30,-3,-160,-88
COCc1cn(-c2ccc3c(c2)[C@@]2(CC(=O)N(C)C2c2ccccc2)C(=O)N3CC(C)C)nn1 (stereo partly drawn),.,.,.,-23,.,.,.
CN(CCc1ccccn1)C(=O)Cn1nc(-c2ccccc2)ccc1=O,.,.,.,-30,.,.,.
O=C(NCCC1CCCCN1S(=O)(=O)c1ccccc1)C(=O)NCc1ccncc1 (stereo not drawn),5,34,2,-1,45,-10,.
CN(C)c1ccc(-c2nn3c(-c4cccnc4)nnc3s2)cc1,.,19,.,.,-5,-8,.
O=C(c1c(F)cccc1F)N1CCC(Oc2cccnc2)CC1,.,.,.,-8,.,.,.
CCOC(=O)c1[nH]c(C)c(C(=O)Nc2cc(Cl)ccc2C)c1C,.,23,-1,-57,27,69*,56*
O=C(Nc1nc(-c2ccccc2)cs1)c1ccc(N2CCOCC2)c([N+](=O)[O-])c1,.,12,-8,.,45,52*,57*
CCCCCn1c(CN(C)Cc2ccccc2)nc2c1c(=O)n(C)c(=O)n2C,.,.,-6,10,19,.,.
COc1ccc2c(c1)CNC2CS(=O)(=O)NCCc1ccccc1 (stereo not drawn),.,.,.,6,.,.,.
CN(C)c1cccc2c(S(=O)(=O)NCC3CCN(C(=O)C(=O)c4cccs4)CC3)cccc12,.,.,.,23,.,.,.
COc1ccc(C(=O)N(C)[C@H]2C[C@H]3c4[nH]c5c(-c6ccccc6)cccc5c4CCN3C(=O)[C@H]2[C@H](C)O)cc1,.,.,.,6,.,.,.
COc1ccc(OC)c(-c2nnc3n2N=C(c2ccc(OC(F)F)c(OCC4CC4)c2)CS3)c1,11,-36,-5,-10,6,47,.
CCOC(=O)c1ccc(N2CCOCC2)c(NC(=O)c2c(-c3ccccc3)noc2C)c1,25,-17,-7,19,-4,64*,13
Cc1c(C(C)(C)C)sc(=NC(=O)c2ccccc2O)n1C,.,-226,-10,-33,-87,-193,-113
